Test results reported in PubChem BioAssay AID588727 (Southern Research Specialized Biocontainment Screening …, 2011).
The whole screen tested about 350,000 compounds, of which about 450 (0.13%) were called active. How the calls were made is not given here. A selection follows. Results with a measured potency or affinity are listed apart.

Assay: inhibitors of VEEV TC-83 cytopathic effect, confirmation, Vero cells (AID 588727)
Conditions: VEEV TC-83 cytopathic effect inhibition, at 20 µM; stronger effect = higher value unless noted

SMILES | inhibition | outcome
CC(C)OC(=O)CSc1nnc(CNc2ccc(Cl)cc2)n1Cc1ccccc1 | inactive | 
Cc1cc(/N=C/C=C2/N(C)c3ccccc3C2(C)C)n(CCC#N)n1 | 1.39% (inactive) | 
CC(=O)Nc1c2c(nn1-c1cccc(Cl)c1)CS(=O)(=O)C2 | inactive | 
O=C(COC(=O)/C=C/c1ccc(F)cc1)NC1CCCC1 | 2.24% (inactive) | 
Cn1nnnc1Sc1ncnc2scc(-c3ccc(C(F)(F)F)cc3)c12 | inactive | 
CCCCCC1CC(CC(=O)Nc2ccc([N+](=O)[O-])cc2)OC1=O (stereo not drawn) | inactive | 
NC(=NC1CCCCC1)c1ccc(Cl)cc1 | 0.26% (inactive) | 
CCCCn1c(=O)[nH]c(=O)c2c1nc(CN(C)Cc1cccc(OC)c1OC)n2CCC | 6.28% (inactive) | 
CCCCCC(=O)N1C[C@@H](n2cc(COC(=O)c3ccccc3)nn2)[C@H](O)C[C@@H]1c1ccc(OC)cc1 | 0.24% (inactive) | 
Cc1cccc(-n2ncc3c(N4CC(C)CC(C)C4)ncnc32)c1 (stereo not drawn) | 1.8% (inactive) | 
Cc1cccc(C(=O)NCCNC(=O)c2cccc(C)c2)c1 | inactive | 
CNC(=O)C1=C(C)Nc2nc3ccccc3n2C1c1ccc(F)cc1 (stereo not drawn) | 0.17% (inactive) | 
O=C(CC(=O)c1cccc([N+](=O)[O-])c1)Nc1ccccc1Cl | inactive | 
Cc1ccc(S(=O)(=O)N2C[C@@H](C)[C@]3(C2)[C@H](O)[C@H](OC(=O)NCc2ccccc2)C[C@H]2C(=O)N(c4ccccc4)C(=O)[C@H]23)cc1 | 5.33% (inactive) | 
Cc1ccc(S(=O)(=O)N2C[C@@H](C)[C@]3(C2)[C@H](O)[C@H](OC(=O)NC2CC2)C[C@H]2C(=O)N(c4ccccc4)C(=O)[C@H]23)cc1 | 11.5% (inactive) | 
COCCNC(=O)CN(c1ccc(OC)c(OC)c1)S(=O)(=O)c1ccc(C)cc1 | 1.04% (inactive) | 
COC(=O)c1ccc(-n2c(C)cc(C(=O)COC(=O)CNS(=O)(=O)c3ccc(C)cc3)c2C)cc1 | 0.63% (inactive) | 
CCC(CC)c1nnc(NC(=O)c2c(C)nn(Cc3ccccc3Cl)c2C)s1 | 7.55% (inactive) | 
CC(=O)Nc1ccc(NC(=O)c2c(C)nn(Cc3ccccc3Cl)c2C)cc1 | inactive | 
CC1CC(=O)N(C)c2cc([N+](=O)[O-])ccc2N1 (stereo not drawn) | 1.14% (inactive) | 
COC(=O)c1cccc(NC(=S)N2CCOCC2)c1 | 0.95% (inactive) | 
CCCCCC(=O)N1C[C@@H](n2cc(COC(=O)c3ccccc3)nn2)[C@H](O)C[C@@H]1c1ccccc1 | inactive | 
c1ccc(-c2nc3c([nH]2)CCc2nonc2-3)cc1 | 2.3% (inactive) | 

SMILES | inhibition | outcome
COn1c(-c2ccccc2)nc2c1CCc1c-2no[n+]1[O-] | 5.93% (inactive) | 
Cc1ccccc1CC(=O)c1ccc(O)c(C)c1O | 5.23% (inactive) | 
CCc1ccc(NC(=O)CS(=O)CC(=O)Nc2ccc(-n3cnnn3)c(C)c2)cc1 (stereo not drawn) | 2.1% (inactive) | 
CCNc1oc(/C=C/c2ccc(OCC)cc2)nc1C#N | 6.65% (inactive) | 
CCOc1ccc(/C=C/c2nc(C#N)c(NCCCOC)o2)cc1 | 6.2% (inactive) | 
CC1=C(C(=O)Nc2ccccn2)C(c2ccc(Br)cc2)NC(=S)N1 (stereo not drawn) | 2.92% (inactive) | 
O=C(O)c1ccccc1Nc1ccc([N+](=O)[O-])cc1C(=O)O | inactive | 
O=C(O)c1cc([N+](=O)[O-])ccc1Nc1ccccc1 | 0.6% (inactive) | 
O=C(Nc1cccnc1)c1cccnc1Cl | 0.62% (inactive) | 
CCCCOc1ccc(C(=O)Nc2ccc(N3CCN(C(C)=O)CC3)cc2)cc1 | 3.29% (inactive) | 
CCOc1ccc(C(=O)Nc2ccc(N3CCN(C)CC3)cc2)cc1 | 2.08% (inactive) | 
CCc1ccc(NC(=O)CC2C(=O)N(c3cccc(OC)c3)C(=O)N2CCOC)cc1 (stereo not drawn) | 1.82% (inactive) | 
Cc1cccc(N(Cc2ccccc2)C(=O)CSC(C)C(=O)Nc2cc(C)on2)c1 (stereo not drawn) | 7.94% (inactive) | 
Cc1cc(NC(=O)C(C)SCC(=O)OCC(=O)N(Cc2ccccc2)C(C)(C)C)no1 (stereo not drawn) | 1.5% (inactive) | 
CCOC(=O)Cn1cc(C(=O)C2CC2)c2ccccc21 | 1.2% (inactive) | 
COc1cccc(-n2c(CN3CCN(c4ccccc4)CC3)nc3ccc([N+](=O)[O-])cc3c2=O)c1 | 2.74% (inactive) | 
COc1cccc(-n2c(CN3CCOCC3)nc3ccc([N+](=O)[O-])cc3c2=O)c1 | 7.79% (inactive) | 
O=c1c2cc([N+](=O)[O-])ccc2nc(CN2CCN(c3ccccn3)CC2)n1-c1ccccc1F | 1.21% (inactive) | 
CCC(CC)N1CCN(Cc2nc3ccc([N+](=O)[O-])cc3c(=O)n2-c2ccccc2F)CC1 | 22.2% (inactive) | 
COc1cc(NC(=O)c2sc3ncn(CC(=O)N4CCCCC4C)c(=O)c3c2C)cc(OC)c1OC (stereo not drawn) | 11.6% (inactive) | 
Cc1ccc(CN2CC(C(=O)NNC(=O)c3ccc(F)cc3)CC2=O)cc1 (stereo not drawn) | inactive | 
COCCCNC(=O)c1cc(-c2cccnc2)nc2ccccc12 | inactive | 
COCCNC(=O)COC(=O)c1cc(-c2ccc(OC)cc2)nc2ccccc12 | 0.73% (inactive) | 

SMILES | inhibition | outcome
Cc1cccc2cc(CN(CCN(C)C)C(=S)NCc3ccco3)c(=O)[nH]c12 | 6.74% (inactive) | 
CN(C)CCN(Cc1cc2cc3c(cc2nc1Cl)OCO3)C(=O)c1ccco1 | 1.49% (inactive) | 
CCN(CC)CCNC(=O)c1cc2c(=O)n(CC)c3ccccc3c2s1 | 8.46% (inactive) | 
CC1(C)NC(=O)N(CC(O)CN2CCOCC2)C1=O (stereo not drawn) | 1.64% (inactive) | 
Cc1cc(NC(=O)COc2ccccc2C)ccc1NC(=O)c1ccco1 | 2.11% (inactive) | 
COc1ccc(S(=O)(=O)N(C)c2ccc(C(=O)Nc3cccnc3)cc2)cc1 | 8.16% (inactive) | 
C=C1CC2C(=O)N(Cc3cc(OC)ccc3OC)C(C(=O)OCC)(C(=O)OCC)C1N2C(=O)OC(C)(C)C (stereo not drawn) | inactive | 
CCN1C/C(=C/c2ccc(OC)c(O)c2)C(=O)/C(=C/c2ccc(OC)c(O)c2)C1 | inactive | 
COc1ccc(/C=C2\CN(Cc3ccccc3)C/C(=C\c3ccc(OC)cc3OC)C2=O)c(OC)c1 | 6.18% (inactive) | 
Cc1cc(C)cc(-n2ncc3c2CCCC3NC(=O)CCCn2cncn2)c1 (stereo not drawn) | 0.41% (inactive) | 
COc1ccccc1C1CCCN1Cc1nc(-c2cc3c(cc2Cl)OCO3)oc1C (stereo not drawn) | 3.15% (inactive) | 
CCOc1ccccc1-c1nc(CN2CCCC2c2nccs2)c(C)o1 (stereo not drawn) | 8.27% (inactive) | 
COc1ccc(OC)c(S(=O)(=O)NCCS(=O)(=O)N2CCN(c3ccccc3)CC2)c1 | 0.7% (inactive) | 
Cc1nc2ccccc2c(=O)n1NC(=O)/C=C/c1ccc(Br)cc1 | inactive | 
Cc1c(NC(=O)Nc2ccccc2)c(=O)n(-c2ccccc2)n1C | inactive | 
O=C(NNC(=O)c1ccc2ccccc2c1O)NC1CCCCC1 | 2.22% (inactive) | 
O=C(NC1CCCCC1)c1cc2ccccc2cc1O | inactive | 
O=S(=O)(c1cccc2nsnc12)N1CCc2ccccc21 | inactive | 
Cc1nnc(N2CCCC(C(=O)NCc3cccc(F)c3)C2)c2nn(-c3ccccc3)c(C)c12 (stereo not drawn) | 7.4% (inactive) | 
Cc1ccc(CNc2nc(N)c([N+](=O)[O-])c(NCCO)n2)cc1 | 5.11% (inactive) | 
O=c1c2sccc2nc(SCc2cc(=O)n3cc(Cl)ccc3n2)n1-c1ccc(F)cc1 | 6.28% [measured here: 10K pilot screen inhibition, stronger effect = higher value] | inactive
Cn1c(C(=O)NCc2cccs2)cc2c(=O)n(C)c3ccccc3c21 | 0.66% (inactive) | 
Cc1c(C(=O)NCc2cccs2)oc2ccccc12 | 1.87% (inactive) | 

SMILES | inhibition | outcome
COCCNC(=O)c1cc2oc3ccccc3c2n1C | 3.48% (inactive) | 
Cc1ccc2c(c1)cc(C(=O)N[C@@H](Cc1ccccc1)C(=O)O)n2C | inactive | 
COc1cccc(CNC(=O)c2cc3oc4ccccc4c3n2C)c1OC | 55% (inactive) | 
Cc1ccc(CNC(=O)c2cc3c(=O)n(C)c4ccccc4c3n2C)cc1 | 0.2% (inactive) | 
CCOc1ccccc1CNC(=O)c1cc2occc2n1C | 3.56% (inactive) | 
Cn1c(C(=O)NCC2CCCO2)cc2oc3ccccc3c21 (stereo not drawn) | 6.64% (inactive) | 
CC(C)CCC(=O)N1CCC(N2CCC(C(=O)NCc3ccccn3)CC2)CC1 | 0.93% (inactive) | 
CC(C)(C)n1nc2c(c1NC(=O)c1ccc(F)c(F)c1)CS(=O)(=O)C2 | 0.7% (inactive) | 
O=C(C1CC(=O)N(c2ccc(F)cc2)C1)N1CCCCCC1 (stereo not drawn) | inactive | 
O=C1c2cccnc2C(=O)N1CO | 0.3% (inactive) | 
CC(C)(C)C1CCc2c(sc3c2C(=O)NC(c2ccco2)N3)C1 (stereo not drawn) | 0.21% (inactive) | 
CCC(=O)Nc1cc(C(=O)O)ccc1Sc1ccccc1 | 0.44% (inactive) | 
Cn1cc(CCC(=O)NCc2cccc(Cl)c2)c2ccccc21 | 0.85% (inactive) | 
O=C(COC(=O)c1ccc(Cl)cc1[N+](=O)[O-])NCc1ccco1 | 0.06% (inactive) | 
Cc1ccc(S(=O)(=O)Nc2ccc(C(=O)NCCCn3ccnc3)cc2)cc1[N+](=O)[O-] | 0.22% (inactive) | 
COc1ccc(COC(=O)c2cccc(S(=O)(=O)N3CCN(C(C)=O)CC3)c2)cc1F | 1.43% (inactive) | 
CC(=O)OC1CCC2(C)C3CCC4(C)C(C(C)=O)CCC4C3CC3OC32C1 (stereo not drawn) | 4.89% (inactive) | 
CC12CC[C@H]3[C@@H](CCC4(O)C[C@H](O)CCC34/C=N/NC(=O)c3ccccc3F)C1(O)CCC2C1=CC(=O)OC1 (stereo partly drawn) | 8.49% (inactive) | 
C[C@]12CCC3C(CC[C@H]4C[C@H](O)CC[C@]34C)C1CC(=O)[C@@H]2O (stereo partly drawn) | 2.26% (inactive) | 
CC(=O)OC1CC[C@]2(C#N)[C@H]3CC[C@]4(C)[C@H](C5C=CC(=O)O5)CCC4(O)C3CCC2(O)C1 (stereo partly drawn) | 21.3% (inactive) | 
C[C@]12CCC3C(CC[C@@H]4C[C@@H](O)CC[C@]34C)C1CC[C@@H]2O (stereo partly drawn) | 1.93% (inactive) | 
CC12CC[C@H]3[C@@H](CCC4(O)C[C@H](O)CCC34/C=N/NC(=O)Cc3ccccc3)C1(O)CCC2C1=CC(=O)OC1 (stereo partly drawn) | 1.62% (inactive) | 
CC(=O)OC1CC2(O)C3CCC4CC(O)CCC4(C)C3CCC2(C)C1C1=CC(=O)OC1 (stereo not drawn) | 24.4% (inactive) | 
